Experimental data as given in the supplement of paper PMC6555819.

Columns and labels:
Assay in all cases: PBM binding z-score (relative to random genomic background probes); higher = stronger binding; sequences stand for … in GC…GCGATTGACAGCGTAGAATGAAGG
[1] = system: RARb homodimer (NR concentration 270 nM)
Summary of the method: (§1)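 For binding z-scores, the reference was random background probes on custom Agilent 4×180K protein-binding microarrays. These arrays were incubated 1 h with ligand-free nuclear receptor dimers in PBS pH 7.4, 2% milk, 0.02% Triton X-100, 1 mM DTT, 0.2 mg/mL BSA and 0.4 mg/ml salmon testes DNA. Fluorescence was scanned after antibody detection of each partner (one per run) and regression-normalized.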

[2] = system: RARg:RXRa (NR concentration 270 nM, RXRa partner concentration 90 nM)
Summary of the method: as §1

[3] = system: RARg homodimer (NR concentration 270 nM)
Summary of the method: as §1

[4] = system: RXRa DBDmut IVT, anti-RXR (DBD mutation: RXRa K156A/R161A, NR concentration 90 nM)
Summary of the method: as §1

[5] = system: RXRa homodimer (NR concentration 180 nM)
Summary of the method: as §1

[6] = system: THRa:RXRa (NR concentration 90 nM, RXRa partner concentration 90 nM)
Summary of the method: as §1

[7] = system: THRa homodimer (NR concentration 90 nM)
Summary of the method: as §1

[8] = system: VDR homodimer (NR concentration 270 nM)
Summary of the method: as §1

Sequence	PBM binding z-score [1]	PBM binding z-score [2]	PBM binding z-score [3]	PBM binding z-score [4]	PBM binding z-score [5]	PBM binding z-score [6]	PBM binding z-score [7]	PBM binding z-score [8]
GCATATAGGTAATACAAGGTGAAGGTCCGATTGT	1.04	0.61	0.653	0.103	0.694	4.08	1.09	-0.214
CCTAGTTGGTCAGGAGGTTACACACCGGATATGA	1.49	1.67	1.33	0.179	1.3	1.03	0.918	0.702
GGAACGAGGCCAAAGTTGATAGCATCTGTCGACG	0.373	0.787	0.688	0.917	0.814	0.667	-0.899	-0.181
TCTGCTAGGTCAGTAGGTCAGCTAACGAGCTGCC	3.94	4.77	4.67	0.677	2.36	1.93	0.157	-0.0493
TAGCATAGGTCATGGGCCAGTATACCACGCGAAC	3.37	5.5	4.93	0.253	5.71	2.67	-0.279	0.267
CCAGCCAGGTGAAAGGTAACTCAGTCTGGTACGC	0.43	0.724	0.203	-0.519	1.37	1.55	0.326	-0.192
AGAACGAGGGCACGCTGAGCTGATAGCAGAGTAG	0.904	1.83	2.12	1.48	1.2	1.39	-0.398	0.48
GCTGCTGGGTCAGGTTGGTCAGCTAACGGGTACG	2.57	1.94	2.78	-0.0156	0.839	1.21	0.312	0.573
CCTCGGAGGACTACAGGAGGTCAGAGCTGCCAGA	2.9	2.37	2.06	-0.895	1.93	2.55	0.263	0.359
CCTAGTTGGTCAAGGTCACCCACGCTATAGGTAC	4.38	4.42	4.75	1.81	4.47	4.22	4.66	4.05
TATACAGGGTCAAAGTCCAGAGTACGAATGTCGA	3.51	5.73	4.9	3.86	6.73	3.65	1.15	4.02
ATCGAAAGGTAGAGGTGAGTATAGAGAAAGGGAA	1.19	0.75	1.07	-0.488	0.652	0.94	0.25	0.0183
TTACCAAGGTGAAGGTCGGTGATCCCTCTGTAGA	1.61	1.3	0.916	-0.375	1.5	2.21	0.976	0.13
GCTGCTAGGTCCACTGATGGTCAGCTAAAGCTCG	0.602	-0.251	-0.0766	0.741	-0.741	-0.256	-0.767	-0.434
CCTCGCAGGCCAATCTGGGTCACTCAAGGCTTGA	2.37	1.18	1.63	0.29	0.763	3.93	0.712	0.14
ATCGAGAGGTCGAGGTGAGTATAGAGAAAGGGAA	2.04	3.39	3.48	1.2	3.51	2.76	0.486	0.635
CCTGCTAGGTCGTGGTCAGCTAATCTACAGTATG	1.21	0.958	1.4	0.759	0.607	0.876	0.18	-0.0912
AGAATGAGGTTACCAAAGATCAGCGAAACGCTTG	0.525	2.03	1.45	1.07	2.44	2.73	0.456	0.187
TAGCCTAGGTCATTCAGGGGCCAGTTTAGAAAGC	3.42	5.71	4.11	1.65	2.56	3.67	0.971	1.28

Sequence	PBM binding z-score [1]	PBM binding z-score [2]	PBM binding z-score [3]	PBM binding z-score [4]	PBM binding z-score [5]	PBM binding z-score [6]	PBM binding z-score [7]	PBM binding z-score [8]
TAGCCTAGGTCAGATCGGGCAAGTATACGCTATA	2.01	2.85	3.43	-0.344	1.29	2.98	-0.283	-0.339
TTACCAAGATGAGCTGAGGTCGTTGATCCAACTC	0.571	0.267	-0.226	0.162	0.858	2.68	1.56	2.02
CCTACTGGGACAAGGTCATTGATCAGTCAAAGCA	3.22	4	3.34	1.7	3.71	3.47	2.27	3.29
TCATATAGGTAGACAGGTGAAAGTCCGTAAGTTA	0.985	0.378	0.361	1.68	0.907	0.763	0.486	0.286
GCGAATGGGGCAAAGCAGGTTACCATAAGGTTGG	1.06	0.565	0.52	-0.201	0.442	3.12	0.0667	-0.552
CCTACTGGGCCATTCAGAGGTCATTGACCATATG	4.16	4.57	3.23	0.945	3.98	3.28	1.45	3.34
ACTAGTTGATCAGCTGAGGTCACACACAATTCGG	4.17	3.71	3.35	1.75	3.94	4.3	4.96	4.13
ATCTCTAGGTAAAGATAGTTCTGTGAATGCAAAT	-0.0245	0.131	0.453	0.28	0.154	0.478	0.132	0.175
ATATGAAGGTTACATCCGGGTCATTCAGGCTATG	3.52	4.75	2.62	1.08	3.74	4.11	2.47	2.96
CAAACTAAGTCACCGGAAGGTCAAAGTCCGCATG	4.37	5.3	3	1.01	3.92	3.26	1.51	2.19
ACTAGCAGGCCAAGGGTTACTCAAGATTAGTCCG	0.787	0.885	0.852	-0.129	1.08	0.78	-0.538	-0.236
TCATATAGCTAAACAGGTGAAAGTCCGTAAGTTA	0.282	0.0319	-0.0908	0.797	0.266	0.318	-0.358	0.105
TCTAGTAGATCAACAGGAGGTTAAGAAAGATCGA	0.413	0.662	0.244	0.766	0.901	0.727	-0.505	0.097
CCTTACGGGGCAAGGTTATAGCACGGGTGGTACG	0.994	1.01	1.11	-1.2	1.08	0.828	-0.345	0.2
ATCTCTAGGTAAAGATAGTTCACTGAATGCAAAT	1.54	1.1	1.18	0.234	0.828	1.31	0.149	1.13
TCTGCTAGGTCAACGATGGTAAGCTAATCTGCTA	2.66	3.8	4.83	0.819	2.4	2.62	0.291	-0.612
CGTCCTAGGTCAAAGGTCAGTGAAGAGATGACGG	4.99	7.97	7.18	2.25	9.16	4.54	1.39	1.24
TCTCGGAGGACACGAAGGTCAGAACTTTCCAGAG	3.24	2.59	3.24	1.26	1.51	2.69	1.15	1.45
CGTCCAAGGTCAAAGGTCGGTGAAGAGATGACGG	4.52	7.18	6.2	3.85	8.84	4.24	2.17	2.78

Sequence	PBM binding z-score [1]	PBM binding z-score [2]	PBM binding z-score [3]	PBM binding z-score [4]	PBM binding z-score [5]	PBM binding z-score [6]	PBM binding z-score [7]	PBM binding z-score [8]
ATCTCTAGGTAAGGTTCAGTGAAAGATCGATAGA	0.959	0.973	1.03	1.35	0.69	0.888	0.39	2.32
TTACCAAGATGAAGGTCGTTGATCCCTCTGTAGA	0.806	0.203	0.0937	0.4	0.993	0.726	-0.149	0.756
CCGAGTGGGGCAGAAAGGTTACCATACCATCCGG	2.09	1.63	1.23	-0.568	1.76	0.899	-0.05	0.0724
TTACCAAGGTGAGCTGAGATCGTTGATCCAACTC	-0.439	-0.0165	0.151	-1.09	-0.0334	1.1	-0.431	-0.976
CTCGAAAGGTCGTGCTCAGGTGAGTATTCCAAAC	3.11	5.04	3.61	2.25	4.55	4.04	1.31	0.806
TCGAGTAGGTTATCAATGGGGCATTCAGCTTTCT	0.483	0.919	0.272	0.822	0.432	0.0952	-0.223	-0.119
ACTAGAAGGCCAAGTTTGGGTCACTCAAACAAAG	2.88	3.27	2.36	0.0906	1.29	3	1.32	0.626
TCTGCTAGGTTAGTTGGTCAGCTAACGAGCTGCC	-0.0655	0.00476	-0.189	-0.0929	-0.323	-0.551	-1.24	-1.15
CCTAGTTGGTCAAGAGGTCACACACCGGATATGA	5.08	6.18	5.31	1.37	6.37	4.15	2.75	3.07
TAGCCTAGATCATTGGGCCAGTATAGTACGCATC	-0.608	-0.554	-0.194	-0.443	-0.398	-0.832	-0.488	-0.283
TCACGGAGGACACGAAAGGTCAGAGCTCGACATC	4.82	4.96	5.55	1.1	4.31	3.55	1.26	1.17
TCTTGTAGACCAATAGAGGTTAAGAAAGTGCGCT	1.42	0.922	0.638	0.754	1.37	1.66	-0.31	0.345
CCGACCGGGGCAAAGGTTACCATACTCAGTACGA	2.34	3.83	2.02	0.0663	4.51	2.47	0.202	0.185
CCTACTGGGCCATTCAGAGGTGATTGATCATATG	0.207	0.611	0.223	-0.252	0.178	0.505	-0.356	-0.44
ACTGACAGGTGAGTGAAGGTAACTCAGCTGGACG	0.153	0.285	0.606	-0.285	0.3	1.74	-0.42	-0.23
CCCATTAGTTGACCATAAGGGCAACCGAAGCTCG	2.53	1.4	0.963	0.208	0.666	2.07	1.89	1.05
GGAACGAGGGGAAAGTTGATAGCATCTGTCGACG	0.0344	0.0991	0.188	0.287	0.258	0.0347	-0.259	-0.402
CAAACTTGGTCACCGGAAGGTCAAAGTCCGCATG	4.11	5.35	4.2	0.79	4.16	3.05	1.24	2.2
TCATATCGGTAAAAGGTGAAAGTCGGTGTGGTAA	2.12	1.68	0.807	1.6	2.29	1.4	0.504	0.635
